Compound activity (PubChem)
VP16 counter: VP16 counterscreen qHTS for inhibitors of ROR gamma transcriptional activity; Drosophila S2 Gal4-VP16 UAS-luciferase, luminescence, 20 h; Potency, µM (top dose mostly 53.6 µM), for inactives: at the highest dose activity, negative = inhibition, hits mostly inhibitors; 310,000 compounds, 3.5% hits; AID 2546, 2010;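 further: Gal4-VP16 expression switched on by copper sulfate through the metallothionein promoter; potency means the concentration at half of the fitted maximal effect; nearly all actives have a fitted effect of over 50% in size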
B2AR arrestin: qHTS assay of beta-arrestin-biased ligands of beta2-adrenergic receptor; beta-arrestin recruitment to beta2AR, cell-based reporter; Potency, µM (series often up to 46.1 µM), inactives show top-dose activation, actives largely listed as activators; 330,000 compounds, 0.02% hits; AID 492947, 2010;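 further: potency means the concentration at half of the fitted maximal effect; 0% = DMSO controls and full agonism = EC100 isoproterenol or metaproterenol; nearly all actives have a fitted effect of over 65% in size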
Target sequence (P07550 whole entry, looked up): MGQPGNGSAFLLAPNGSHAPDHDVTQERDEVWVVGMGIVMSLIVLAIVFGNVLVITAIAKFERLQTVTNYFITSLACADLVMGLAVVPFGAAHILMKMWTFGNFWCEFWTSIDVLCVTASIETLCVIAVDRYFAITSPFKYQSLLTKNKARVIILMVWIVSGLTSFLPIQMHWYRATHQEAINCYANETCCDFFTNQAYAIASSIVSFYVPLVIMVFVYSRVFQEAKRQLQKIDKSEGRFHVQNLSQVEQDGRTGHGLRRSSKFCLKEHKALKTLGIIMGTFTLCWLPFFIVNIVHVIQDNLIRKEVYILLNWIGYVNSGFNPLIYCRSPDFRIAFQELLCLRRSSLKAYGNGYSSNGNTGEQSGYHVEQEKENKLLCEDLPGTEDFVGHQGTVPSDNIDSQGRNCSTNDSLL
TSHR antag: Antagonists of the Thyroid Stimulating Hormone Receptor: HTS campaign | TSHR-expressing cells, TSH-stimulated cAMP HTRF, 2 h; active compounds read low | activity change, negative = inhibition, % at 11.5 µM | 330,000 compounds, 0.2% hits | AID 504810, 2011;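 active means activity change below a set negative limit, meaning inhibition stronger than a set level, cut at about -70% in these data; inconclusive means activity change between two set negative limits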
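Freshly harvested TSHR cells receive pin-tooled compound, then EC80 TSH at 4nM final. After 2 hours at 37 deg C, antibody in lysis buffer and cAMP-d2 are added; 30 minutes at ambient temperature precede the HTRF read.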
ELG1 DNA repair: qHTS screen for small molecules that inhibit ELG1-dependent DNA repair in human embryonic kidney (HEK293T) cells expressing luciferase-tagged ELG1; AID 504467, 2011; Potency, µM (doses to about 46.1 µM), without a hit: at the top dose activity change, negative = inhibition, most hits filed as inhibitors; 330,000 compounds, 2.3% hits; HEK293T ELG1-luciferase reporter, luminescence, 16 h; DNA damage induced by 5-fluorouridine; further: potency means the concentration at half of the fitted maximal effect; nearly all actives have a fitted effect of over 55% in size
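Reporter activity after DNA damage by 5-fluorouridine is monitored. Compound-treated cells incubate 16 hr at 37 °C, then ONE-Glo is added for 30 min before luminescence reading.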
RORgamma inh: qHTS for inhibitors of ROR gamma transcriptional activity. Nuclear receptor ROR-gamma (Mus musculus), P51450. Drosophila S2 Gal4-RORgamma UAS-luciferase reporter, 20 h. Potency, µM (highest dose often 53.6 µM), for inactives: top-dose activity change, negative = inhibition, usual class: inhibitors. 310,000 compounds, 5.4% hits. AID 2551, 2010; further: potency means the concentration at half of the fitted maximal effect; nearly all actives have a fitted effect of over 60% in size
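Luciferase reporter read in Schneider cells carrying Gal4-RORγ (mouse) and UAS-Photinus luciferase; cells given compound 1 h before 700 uM copper sulfate induction, then incubated 20 h at ambient temperature.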
Numbers without * were called inactive; ? = inconclusive; · = not tested or not shown; [ ] = another dose, or the depositor's remark. This is a sample that favours compounds with a hit; in the whole collection about 7.5% have one here. Unless noted, the call rests on the fitted dose curve; in most records, active means well fitted curve in the direction sought with a large enough effect; inconclusive means small, poorly fitted or top-dose-only effect, or another doubt; inactive means no such curve, though single readings can be large; an effect the other way counts as inactive or inconclusive. Unless noted, on the % scale 0 is the no-effect control and ±100 the full control effect.

SMILES	VP16 counter	B2AR arrestin	TSHR antag	ELG1 DNA repair	RORgamma inh
COc1cc(/C=C/[N+](=O)[O-])ccc1OCc1cccc(C(=O)O)c1	-21%[10 µM]	-1%	-19	?	7.1µM*
COc1cc(C2Nc3ccc4ncccc4c3C3=C2C(=O)CCC3)cc(OC)c1O (centres undefined)	13%	0%	·	16%	2.8µM*
COc1ccc2c(c1)c(C(C)=O)c(C)n2-c1ccc(C(C)=O)cc1	-10%	0%	-3	?	13%
Cc1cc(OCc2cc(C(=O)N3CCC(Oc4cccnc4)CC3)no2)cc(C)c1Cl	?	0%	0	-20%	-28%
O=C(Nc1nn[nH]n1)c1cccc([N+](=O)[O-])c1	-3%	-1%	4	11%	5%
O=C(Nc1ncc(Cc2ccc(C(F)(F)F)cc2)s1)c1ccc(-c2cccc([N+](=O)[O-])c2)o1	7.1µM*	0%	-21	21µM*	5.6µM*
Cc1nc([N+](=O)[O-])c(Br)n1CC(=O)c1ccccc1	?	4%	-5	-6%	4µM*
CC(C)(C)NC(=O)COC(=O)c1snc(C(=O)NC2CCCCC2)c1N	5.6µM*	0%	-18	?	-37%
O=C(Nc1ccc(Cl)c(S(=O)(=O)N2CCOCC2)c1)c1ccc(Cl)nc1	·	0%	-22	?	·
Cc1ccc(C(=O)NC(=S)Nc2ccc(S(=O)(=O)N3CCN(C)CC3)cc2)cc1	-7%	-1%	-18	-5%	11µM*
CC(=O)N(Cc1ccccc1)Cc1nc2sc(C)c(C)c2c(=O)[nH]1	4%	0%	5	-7%	3%
CS(=O)(=O)c1ccc(C(=O)OC2CCOC2=O)cc1[N+](=O)[O-] (centres undefined)	?	0%	-7	?	4.5µM*
CC[C@H](C)C(N)C(=O)O (some centres undefined)	-1%	·	·	·	-4%
CC(C)OC(=O)C1=C2SCC(=O)N2C(N)=C(C#N)C1	-7%	0%	-7	1%	13µM*
CCOc1ccc(NC(=O)CN(C)C(=O)CSCc2ccc(C)cc2)cc1OCC	·	0%	9	7.3µM*	·
Cc1ccc(S(=O)(=O)Nc2ccsc2C#N)cc1	-4%	-1%	-10	-3%	18%
Cc1ccc(C)c(N2N=C(C(=O)Nc3cccc(S(=O)(=O)N4CCCCC4)c3)CCC2=O)c1	·	0%	14	-19%	·
CC1CCN(c2ccc(C(=O)Nc3ccc4c(c3)OCO4)cc2[N+](=O)[O-])CC1	2%	-1%	-18	?	?
CCCCCOc1ccc(C(=O)CCC(=O)NC(C)c2ccc(S(N)(=O)=O)cc2)cc1 (centres undefined)	·	0%	-6	?	·
O=C(N/N=C/c1ccc(Cl)cc1Cl)c1cccc(F)c1	?	0%	26	?	11µM*
Cc1ccc2nc(-c3ccc(-c4ccccn4)s3)cn2c1	0.89µM*	0%	-6	?	0.18µM*
CCOc1ccc(C2C=C(c3ccc(F)cc3)Nc3ncnn32)cc1 (centres undefined)	?	0%	-11	-7%	13µM*
Cc1ccc(NC(=O)CCCn2c(=O)[nH]c3ccsc3c2=O)cc1	-1%	0%	-6	16%	1%
COc1ccccc1/C=N/NC(=O)CSc1cc(C)nc2ccccc12	-14%	0%	-13	-8%	11µM*
COCCNC(=O)C(c1ccc(C)o1)N(Cc1ccco1)C(=O)c1snc(C(N)=O)c1N (centres undefined)	20%	0%	4	-28%	-12%
COc1ccc(CCNC(=O)CCNC(=O)N2CC(=O)Nc3ccccc32)cc1	9%	0%	32	10%	-18%
Cc1ccc(NCCC(=O)c2cccc([N+](=O)[O-])c2)c(C)c1	?	0%	1	?	10µM*
COc1ccc(-c2cc(-c3ccccc3O)[nH]n2)cc1OC	?	1%	-22	?	7.1µM*
CCn1c(COc2ccc3c(c2)OCO3)nnc1SCC(=O)c1ccccc1	13µM*	0%	-17	?	13%
C=Cc1ccccc1C=C	-13%	·	·	·	14%
